# Shown are actives, neighbours in structure and some others; about 2.1% of the full set was active somewhere.
# NRP1-CendR mod: modulators of CendR peptide binding to NRP-1, primary screen, biochemical, fluorescence polarization, uHTS; Neuropilin-1 (Homo sapiens), O14786; FAM-RPARPAR peptide binding to NRP-1; inhibition, % at 25 µM; 360,000 tested, 0.85% active; AID 602438, 2012;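 active means inhibition or corrected inhibition above about 18%, plus a signal ratio from 0.5 to 1.5, limit read from the data, passing the limit was not always enough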
# eIF4H inh: human eIF4H binding inhibitors, primary screen, translation initiation inhibitor project, biochemical, uHTS, fluorescence polarization; Eukaryotic translation initiation factor 4H (Homo sapiens), Q15056; eIF4H fluorescence polarization binding assay; inhibition, % at 35 µM; 290,000 tested, 0.94% active; AID 2012, 2009;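 further: calls also rest on retests at 20 µM and on dose response follow-up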
# PABP polyA inh: PABP poly(A) RNA binding inhibitors, primary screen, biochemical, fluorescence polarization, uHTS; Polyadenylate-binding protein 1 (Homo sapiens), P11940; inhibition, % at 35 µM; 290,000 tested, 1% active; AID 2014, 2009;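 further: calls also rest on retests at 20 µM and on dose response follow-up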
# Target sequence (P11940 whole entry, looked up): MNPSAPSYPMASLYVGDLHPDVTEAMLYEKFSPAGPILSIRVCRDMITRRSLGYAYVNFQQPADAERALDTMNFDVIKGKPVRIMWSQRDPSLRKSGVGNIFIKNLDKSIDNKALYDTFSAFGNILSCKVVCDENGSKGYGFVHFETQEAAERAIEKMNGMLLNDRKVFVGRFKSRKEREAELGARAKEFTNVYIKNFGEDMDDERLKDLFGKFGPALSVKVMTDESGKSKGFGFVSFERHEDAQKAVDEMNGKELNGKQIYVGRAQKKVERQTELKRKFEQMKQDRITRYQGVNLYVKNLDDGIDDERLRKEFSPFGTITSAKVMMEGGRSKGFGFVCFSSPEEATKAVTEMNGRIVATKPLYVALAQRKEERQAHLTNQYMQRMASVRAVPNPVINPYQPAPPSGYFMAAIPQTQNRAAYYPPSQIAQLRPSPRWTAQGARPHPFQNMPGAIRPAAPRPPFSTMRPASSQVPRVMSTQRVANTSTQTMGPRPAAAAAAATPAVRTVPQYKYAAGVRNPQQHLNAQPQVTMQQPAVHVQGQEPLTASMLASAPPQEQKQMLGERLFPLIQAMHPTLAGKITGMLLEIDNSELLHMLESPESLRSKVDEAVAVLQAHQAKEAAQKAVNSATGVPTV
# PABP1 MLLE inh: inhibitors of PABP1 MLLE–PAM2 peptide binding, primary screen, biochemical, fluorescence polarization, FITC-PAM2, GST-MLLE | Polyadenylate-binding protein 1 (Homo sapiens), P11940 | inhibition, % at 20 µM | 360,000 tested, 0.36% active; in the data active means inhibition above about 35%, passing the limit was not always enough;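 further: plate controls were DMSO wells with GST-MLLE for no effect and wells lacking GST-MLLE protein for full effect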
# * = called active by the depositor; ? = inconclusive; . = no result shown; + = active, no number. Unless noted, how the calls were made is not given here.
SMILES,NRP1-CendR mod,eIF4H inh,PABP polyA inh,PABP1 MLLE inh
Fc1ccc(C2=Nc3cccc4cccc(c34)N2)cc1,0,-8,-7,-8
O=c1cc2oc3cc(O)c(O)cc3c(-c3ccccc3[N+](=O)[O-])c-2cc1O,-14,50*,34*,-11
CCOc1ccc(NC(=S)NC(=O)c2cccnc2)c([N+](=O)[O-])c1,0,-13,0,44*
CCC(C)CNC(=O)c1[nH]c(C(F)(F)F)nc1-c1ccccc1 (stereo unspecified),9,.,.,-4
COc1cccc(OC)c1C(=O)Nc1ccc(NC(=O)c2ccco2)cc1,4,-6,-6,9
N#CC(C(=O)NCCc1ccccc1)c1nc2ccccc2nc1N1CCCCC1 (stereo unspecified),127,36,11,-79
Cc1cccc(NC(=O)CNC(=O)COc2cccnc2[N+](=O)[O-])c1C,-12,.,.,12
Cc1[nH]c(SCC(=O)c2c(N)n(C)c(=O)n(C)c2=O)nc1Cc1ccccc1,8,.,.,-15
Nc1[nH]c2cc([N+](=O)[O-])ccc2c1-c1ccccn1,-237,51,17*,-133
O=C(NC1=C(Nc2ccc(Cl)cc2)C(=O)c2ccccc2C1=O)c1ccccc1,0,1,-8,21
O=C(O)c1ccc(N=Nc2c(O)ccc3ncccc23)cc1,30,90*,45*,-3
CCc1cccc(NC(=O)CSc2nnc(Cc3ccc(OC)cc3)c(=O)[nH]2)c1,-4,.,.,3
COC(=O)C1=C(C)N=c2s/c(=C/c3ccoc3)c(=O)n2C1c1ccccc1 (stereo unspecified),-225,83*,105*,-115
CN(C)S(=O)(=O)c1ccc(C(=O)OCC(=O)NCc2ccco2)cc1,3,69*,?,-15
COc1ccc(/C=C(\NC(=O)c2ccccc2)C(=O)N2CCCCC2)cc1OC,2,-15,-2,6
O=S(=O)(/N=C(/Nc1ccc(Cl)c(S(=O)(=O)N2CCOCC2)c1)c1ccc(F)cc1)c1ccccc1,-6,-2,6,1
Cc1cc(C)n2c(Nc3ccc4c(c3)OCCO4)c(-c3ccccn3)nc2n1,21*,.,.,.
Cc1ccc(C)c(NC(=O)C(=O)NCCCN2CCOCC2)c1,33*,5,7,-12
CCCCCC#CCC#CCC#CCC#CCCCC(=O)O,.,85*,10,.
O=C(O)c1cccc(-c2ccc3c(c2)OCO3)c1,-19,-11,-9,3
Oc1ccc(/C=N/Nc2ccnc3cc(Cl)ccc23)c(O)c1O,2,67*,19,-61
CCCCC1OC23CCCCC2C(C#N)(C(=N)O3)C1(C#N)C#N (stereo unspecified),-5,?,?,48*
Cc1ccc(C(=O)NCC(=O)OCC(=O)c2cc(C)n(Cc3ccco3)c2C)cc1,33*,9,0,-15
O=C(CN1C(=O)c2cccc([N+](=O)[O-])c2C1=O)N1CCc2ccccc2C1,-2,.,.,4
O=C(CSCc1ccccc1Br)NNC(=S)NCc1ccco1,21*,16,9,1
SMILES,NRP1-CendR mod,eIF4H inh,PABP polyA inh,PABP1 MLLE inh
Cc1ccc(-c2cc(-c3ccco3)c3c(N)c(C(=O)NN)oc3n2)cc1,-29,?,?,-43
CCOC(=O)C(=NO)C1=CSC2=NNC(C)(C)N12,-8,.,.,-18
COc1cccc(NC(=O)CN(C)C(=O)C23CC4CC(CC(Cl)(C4)C2)C3)c1,33*,.,.,-3
Cn1nc(-c2ccc(N3CCOCC3)c(NS(=O)(=O)c3ccc(Cl)cc3)c2)c2ccccc2c1=O,26*,-6,-2,7
Oc1ccc(C2Nc3cccc4cccc(c34)N2)c(O)c1,6,89*,41*,7
NNC(=O)c1ccc(N2CCCCCC2)c([N+](=O)[O-])c1,31*,-2,-4,-4
S=C(Nc1ccc(Cl)cc1)c1sc(N2CCCCC2)nc1N1CCOCC1,5,79*,+,28
COC(=O)c1sc2nc(CSc3ccc(Br)cc3)[nH]c(=O)c2c1C,-28,51*,17*,-39
CCOc1ccc(S(=O)(=O)N2CCCCC2)cc1NC(=O)CN1C(=O)NC(C)(C2CC2)C1=O (stereo unspecified),-2,.,.,-33
COc1cc(/C=C/C(=O)Nc2nnc(C(C)(C)C)s2)cc(OC)c1OC,-6,-13,-6,41*
COc1cc(OC)cc(C(=O)NCCCCc2ccccc2)c1,1,.,.,-9
COc1cccc(/C=C/C(=O)OCC(=O)Nc2ccc(Cl)c(S(=O)(=O)N(C)C)c2)c1,1,-11,-13,-12
COc1ccc(Cn2c3nc4ccccc4nc3c3c(=O)n(Cc4ccco4)c(C)nc32)cc1,.,54*,36*,.
CSc1ncccc1C(=O)OCC(=O)Nc1ccc2c(c1)CCC2,0,.,.,-1
O=C(c1ccccc1)C1CCN(C(=O)C2CCC(=O)N(Cc3ccccc3F)C2)CC1 (stereo unspecified),14,-6,0,5
O=C(CSc1nnc(-c2cccs2)o1)OC1CCCCC1,34*,-11,-6,2
CC(C)(C)NC(=S)N/N=C\c1ccc(-c2ccc([N+](=O)[O-])cc2)o1,-86,-3,0,-94
COc1ccc(C(=O)C[n+]2cccc3cc(OC)ccc32)cc1,-4,72,43,-12
CC1CCCN(C(=O)CNS(=O)(=O)c2cccs2)C1 (stereo unspecified),8,-3,17,-6
CCOc1ccc(-n2ccc(=O)c(C(=O)Nc3ccc(S(=O)(=O)Nc4nccs4)cc3)n2)cc1,-23,34,10,9
COc1ccc2c(c1)C1C=CCC1C(c1cc3c(cc1Br)OCO3)N2 (stereo unspecified),-24,70*,22,-23
CSC1=C(C#N)C(=O)NC(c2ccc(Cl)cc2)S1 (stereo unspecified),-18,-3,-10,11
Cc1cc2cc(CNC(=O)c3cccc([N+](=O)[O-])c3)ccc2[nH]1,7,5,22,45*
N#CC1=C(N)C2=CCCC[C@H]2[C@H](c2ccccc2)C1(C#N)C#N,-25,89*,+,6
CC(C)CN(C(=O)COC(=O)CCc1nc2ccccc2s1)c1c(N)n(Cc2ccccc2)c(=O)[nH]c1=O,-18,.,.,-5
SMILES,NRP1-CendR mod,eIF4H inh,PABP polyA inh,PABP1 MLLE inh
COc1ccc(N2Cc3cccc(C(=O)N4CCN(C(=O)c5ccco5)CC4)c3C2=O)cc1,-17,93*,70*,-10
O=C(NNC(=O)C1CCN(Cc2ccccc2)CC1)c1cccc(Cl)c1,23*,1,-1,4
N/C(Cc1cccc2ccccc12)=N\OC(=O)c1cccs1,-16,84*,+,-9
COCCn1c(SCc2cc(=O)n3ccsc3n2)nnc1-c1ccncc1,-10,-1,-4,-6
O=C(c1ccc(S(=O)(=O)N2CCOCC2)cc1)N1CCc2ccccc21,24*,-5,2,8
CCCOc1ccccc1Cn1c(=O)oc2ccccc21,-4,-3,0,-12
Oc1ccccc1-c1cc(-c2ccccc2)n[nH]1,-8,.,.,-7

# Screens from PubChem BioAssay.
